Shown is part of a subset that was picked to be rich in hits.
AmpC inh detg = qHTS Inhibitors of AmpC Beta-Lactamase (assay with detergent). Potency, µM (highest dose often 114 µM), for inactives: top-dose activity change, negative = inhibition, hits mostly inhibitors. AmpC hydrolysis of nitrocefin, absorbance 480 nm, 0.01% Triton. 0.041% of 370,000 active. P00811;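 also: 0% = no-compound wells and -100% = no-enzyme wells; nearly all actives have a fitted effect of over 25% in size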
Target sequence (P00811 whole entry, looked up): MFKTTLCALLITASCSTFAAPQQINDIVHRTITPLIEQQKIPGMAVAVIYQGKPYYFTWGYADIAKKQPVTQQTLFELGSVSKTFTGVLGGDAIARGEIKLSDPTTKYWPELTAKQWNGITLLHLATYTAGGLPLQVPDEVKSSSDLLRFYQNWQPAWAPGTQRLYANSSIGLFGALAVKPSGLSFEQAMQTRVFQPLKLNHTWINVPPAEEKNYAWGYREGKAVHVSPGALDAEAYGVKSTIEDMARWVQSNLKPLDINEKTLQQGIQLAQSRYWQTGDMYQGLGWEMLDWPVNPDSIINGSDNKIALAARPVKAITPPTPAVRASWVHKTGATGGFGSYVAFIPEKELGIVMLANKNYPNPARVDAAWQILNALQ
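20 mM phosphate pH 7.0 + 0.01% (detergent screen) or 0.0001% Triton X-100; 5.3 nM AmpC reagent; cpd preinc 15 min RT; nitrocefin (800 uM stock) to start; A480 q20 s × 4 min; Activity was normalised to no-enzyme and no-compound control wells.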
AmpC no deterg = qHTS Inhibitors of AmpC Beta-Lactamase (assay without detergent). 0.52% of 330,000 active. AmpC nitrocefin hydrolysis, absorbance 480 nm, 0.0001% Triton. Potency, µM (titrated, usually from 57.1 µM), for the others: top-dose activity change, negative = inhibition, usual class: inhibitors. P00811. AID 485341, 2010;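 also: plate controls were no compound for no effect and no enzyme for full effect; nearly all actives have a fitted effect of over 20% in size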
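AmpC (5.3 nM in the dispensed reagent) in 20 mM phosphate pH 7.0 with 0.01% (detergent screen) or 0.0001% Triton X-100 was preincubated with compounds for 15 min at room temperature. Nitrocefin was then added from an 800 uM solution, and hydrolysis was followed at 480 nm.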
The depositor's hits bear a star; u = inconclusive; x = no result given. Calls follow the shape of the dose curve; as a rule, active = well fitted curve in the direction sought with a large enough effect; inconclusive = small, poorly fitted or top-dose-only effect, or another doubt; inactive = no such curve, though single readings can be large; an effect the other way counts as inactive or inconclusive. Potency is read from the fitted curve at half-maximal effect.

SMILES | AmpC inh detg | AmpC no deterg
CC1CCN(c2ccccc2NC(=S)NC(=O)c2cccs2)CC1 | -2.5% | 10µM*
COc1ccc(-c2nc(CN3CCC(C(=O)NCCCOC(C)C)CC3)c(C)o2)cc1OC | -10.4% | x
c1nc(N2CCCC2)c2[nH]cnc2n1 | u | -19.4%
Cn1cc(Cl)c(C(=O)Nc2nc3ccccc3s2)n1 | 0.6% | 2.7%
COc1ccc(C(=O)NCc2nc(-c3cccc(C)c3)no2)cc1OC | 4.5% | x
Cc1nc(CS(=O)(=O)c2ccc(Cl)cc2)cc(Sc2ccc(Cl)cc2)n1 | 9.7% | 3.98µM*
COc1ccccc1CNC(=O)CN1N=C(c2ccccc2)CCC1=O | 1.2% | x
COc1cc(-c2noc(-c3ccc(N(C)C)c([N+](=O)[O-])c3)n2)cc(OC)c1OC | 0.4% | x
O=S(=O)(NCc1cn2ccsc2n1)c1ccc(Oc2ccccc2)cc1 | 0.1% | 3.98µM*
COc1ccc(N2C(=O)/C(=C/c3ccc(C)o3)C(=O)NC2=S)cc1 | -4.8% | -19.4%
NS(=O)(=O)c1ccc(N2N=C(c3ccccc3)CC2c2ccccc2)cc1 (stereo not given) | -0.6% | u
COc1ccccc1NC(=O)CSc1sc2c(O)cc(=O)[nH]c2c1C#N | -1.1% | -38.7%
COc1ccc(C(=O)OCc2cc(=O)n3nc(C4CC4)sc3n2)cc1OC | -6.3% | x
O=C(CCn1c(=O)c2cccn2c2ccc(F)cc21)NCCc1ccccc1Cl | 1.9% | x
COc1ccc(-n2c(=O)c3sc4ccccc4c3n(C)c2=O)cc1 | -4.4% | x
Cc1cc(/C=N/NC(N)=S)c(C)n1-c1ccc(Cl)c(Cl)c1 | -1.7% | u
Cc1cccc(NC(=O)CCCN2C(=O)c3ccccc3C2=O)n1 | 2.0% | -14.6%
CS(=O)(=O)N1CCCc2cc(C(=O)Nc3cccc(C(F)(F)F)c3)ccc21 | 19.9% | x
COc1ccc(C)cc1NC(=O)NNC(=O)c1cc2ccccc2cc1O | -0.3% | 6.31µM*
O=C(OCc1ccco1)c1ccc2c(c1)N(Cc1ccc([N+](=O)[O-])cc1)C(=O)c1ccccc1S2 | 20.4% | x
CC(C)CC(=O)Nc1c(C(=O)N2CCN(c3ccccc3F)CC2)oc2ccccc12 | -8.2% | x
Cc1cc(=O)n(CCc2ccccc2)c(O)c1C#N | -3.3% | 2.51µM*
O=C(NC1CCCCC1)C(=O)c1c(-c2ccccc2)[nH]c2ccccc12 | -10.3% | 12.6µM*
O=C(NC1CC1)C(=O)c1c(-c2ccccc2)[nH]c2ccccc12 | u | -14.4%
Cc1ccc(C2=CC(c3ccccc3F)n3c(nc4ccccc43)N2)cc1C (stereo not given) | -7.3% | x
SMILES | AmpC inh detg | AmpC no deterg
COc1nc(N)c(S(=O)(=O)c2ccccc2C)cc1C#N | 5.7% | 0.159µM*
CCCCCn1c(CCCNC(=O)c2ccccc2)nc2ccccc21 | -3.7% | x
Cc1cccc(NC(=O)C2CCC(CNS(=O)(=O)c3csc(C(N)=O)c3)CC2)c1C (stereo not given) | -1.8% | x
COc1ccc(S(=O)(=O)n2ccc(C(C)Oc3ccc(-c4ccccc4)c(F)c3)n2)cc1 (stereo not given) | 2.8% | 0.398µM*
Cc1c(C(=O)N(Cc2ccccc2F)C2CCS(=O)(=O)C2)oc2ccc(F)cc12 (stereo not given) | 7.9% | x
O=c1cc(-c2ccccc2)oc2cc(O)c(O)c(O)c12 | x | -29.9%
COc1cccc(-c2ccc3c(N)c(C(=O)NCc4ccc(Cl)cc4)sc3n2)c1 | 5.5% | x
CCc1sc(Nc2ccc(C)cc2Br)nc1-c1cc2cccc(OC)c2oc1=O | -1.0% | x
CCc1ccc(C(=O)CN2C(=O)NC(C)(c3ccc(C)cc3)C2=O)cc1 (stereo not given) | u | -18.3%
COc1cc(OC)c(NC(=O)c2ccccc2F)cc1Cl | -1.3% | -21.0%
COc1ccc2c(c1)CC/C(=C\Nc1ccc3c(c1)OCO3)C2=O | -8.4% | 10µM*
COc1cc(Cl)c(C)cc1NC(=O)C1CCCN(c2ncnc3onc(-c4ccc(F)cc4)c23)C1 (stereo not given) | -11.0% | x
Cc1cccc(-n2cc(-c3ccccc3)c3c(NC(C)C)ncnc32)c1 | 2.2% | x
CCc1ccc(NC(=O)Cn2c(-c3cncs3)nc3ccccc32)cc1 | -5.2% | x
CCNc1nc(OC)nc(Oc2ccc(=O)[nH]n2)n1 | -1.0% | x
O=C(Cn1cc2c(n1)CCCCC2)NCCCN1CCOCC1 | u | 44.7µM*
COc1ccc(/C(C)=N/OCC(=O)N=Nc2c(O)[nH]c3ccc(Br)cc23)cc1 | u | -39.1%
CC1(C)S[C@@H]2[C@H](NC(=O)C(NC(=O)N3CCNC3=O)c3ccccc3)C(=O)N2[C@H]1C(=O)O (stereo not given in full) | -7.2% | -12.4%
COc1ccc(C(=O)c2c(N)c(C(=O)Nc3cccc(OC)c3)c3ccccn23)cc1 | 19.4% | x
COc1ccc(NC(=O)CCc2nnc3n(Cc4ccccc4Cl)c(=O)c4ccccc4n23)cc1 | -1.5% | x
O=c1cc(N2CCN(c3ccccc3)CC2)[nH]c(=O)n1Cc1ccc(F)cc1 | u | -16.5%
CN(C)c1ccc(CNC(=O)Cc2ccc(NC(=O)N3CCCCc4ccccc43)cc2)cc1 | 17.7% | x
NC(N)=NS(=O)(=O)c1ccc(NC(=S)NC(=O)Cc2ccc(Cl)cc2)cc1 | u | 10µM*
COc1ccc(Nc2nc(N)c3cc(OC)c(OC)cc3n2)cc1 | 12.6% | x
CCc1cccc(-n2nnc(-c3nc(-c4ccc5c(c4)OCO5)no3)c2C)c1 | 5.2% | x
SMILES | AmpC inh detg | AmpC no deterg
CC(C)NC(=O)CCC(=O)N1Cc2ccccc2Oc2ncccc21 | 18.2% | x
Cc1cc(Cl)ccc1NS(=O)(=O)c1ccc2c(c1)CC(C)N2C(=O)C1CCC1 (stereo not given) | 14.4% | x
CC(=O)NC(CCS(C)(=O)=O)C(=O)Nc1cccc(C(C)=O)c1 (stereo not given) | -1.6% | -20.4%
Fc1ccc(N2CCN(c3ncnc4nc[nH]c34)CC2)cc1 | u | 20µM*
Cc1ccn2cc(CNC(=O)c3cccs3)nc2c1 | u | 3.55µM*
O=C(CCNS(=O)(=O)c1ccc(Cl)cc1)N1CCC2(O)CCCCC2C1 (stereo not given) | 39.8µM* | 15.2%
Cc1cc(C)cc(N2CCn3c2nc2c3c(=O)n(Cc3c(F)cccc3Cl)c(=O)n2C)c1 | 22.4% | x
CCN1CCN(C(=O)c2ccc3c(c2)N(Cc2ccc(Cl)cc2)C(=O)c2ccccc2S3=O)CC1 (stereo not given) | -11.8% | x
O=C1CC(N2CC=C(c3ccccc3)CC2)C(=O)N1c1ccc(F)cc1 (stereo not given) | u | 44.7µM*
COc1cc(C(=O)NNC(=O)C2CCCC2)cc(OC)c1OC | -5.9% | -23.9%
COc1ccc2nc(NC(=O)c3ccc(NS(=O)(=O)c4cccs4)cc3)sc2c1 | u | 2.51µM*
Cc1cccc(NC(=O)/C(C#N)=C/c2cn(CC(=O)NCc3ccco3)c3ccccc23)c1 | -8.2% | 14.1µM*
Cc1cccc(NC(=O)CCCCCN2C(=O)c3ccccc3C2=O)n1 | 3.7% | 7.08µM*
Cc1ccc(NN=C2c3ccccc3-c3ccccc32)cc1 | u | 11.2µM*
CCCn1nc([N+](=O)[O-])c(C(C#N)c2nc3ccccc3s2)c(Cl)c1=O (stereo not given) | -11.1% | 14.1µM*
Cc1ccc(NN2C(=O)C=CC2=O)cc1 | -13.9% | -9.2%

High-throughput results deposited in PubChem by National Center for Advancing Translational Sciences (NCATS).
